Bioassay records deposited in PubChem by National Center for Advancing Translational Sciences (NCATS).
PKM2 activator – increases activity of human pyruvate kinase M2. P14618. purified PKM2, Kinase-Glo ATP luminescence, activation; response scale: 0% is enzyme alone, no compound. Potency, µM (doses to about 57.5 µM), for inactives: top-dose activation, usual class: activators. 260,000 compounds, 0.34% hits. AID 1631; further: nearly all actives have a fitted effect of over 55% in size
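ATP formation by purified human PK-M2, quantified via coupled luciferase luminescence after 1 h at room temperature with 0.1 mM ADP and 0.5 mM PEP final.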
RECQ1 helicase – inhibitors of human RECQ1 DNA helicase | P46063 | Potency, µM (titrated, usually from 57.3 µM), inactives show top-dose activity, negative = inhibition, most hits filed as inhibitors | RECQ1 DNA unwinding, red fluorescence kinetic read | 240,000 compounds, 0.54% hits;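 further: plate controls were vehicle for no effect and no enzyme for full effect; nearly all actives have a fitted effect of over 30% in size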
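50 nM RECQ1T1 preincubated 15 min with compound in Tris pH 8.0 buffer with MgCl2, DTT, Tween-20 and 2.5 ug/ml poly(dI-dC); started with 200 nM TAMRA/BHQ-2 forked duplex and 2 mM ATP. Unwinding read as fluorescence (525/598 nm), two reads 2 h apart.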
BLM inh – blocks DNA unwinding by human BLM helicase | recombinant BLM DNA unwinding, fluorescence dequenching | Potency, µM (highest dose often 56.1 µM), for inactives: at the top dose activity change, negative = inhibition, most hits filed as inhibitors | 350,000 compounds, 0.2% hits;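 further: plate controls were vehicle for no effect and no enzyme for full effect; nearly all actives have a fitted effect of over 35% in size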
APEX1 inh – inhibitors of human APE1 endonuclease; P27695; recombinant APE1, TAMRA/BHQ-2 abasic DNA cleavage fluorescence; Potency, µM (series often up to 65.8 µM), for the others: top-dose activity change, negative = inhibition, most hits filed as inhibitors; 350,000 compounds, 0.35% hits; AID 2517;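 further: plate controls were vehicle for no effect and reference inhibitor for full effect; nearly all actives have a fitted effect of over 55% in size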
Target sequence (P27695 whole entry, looked up): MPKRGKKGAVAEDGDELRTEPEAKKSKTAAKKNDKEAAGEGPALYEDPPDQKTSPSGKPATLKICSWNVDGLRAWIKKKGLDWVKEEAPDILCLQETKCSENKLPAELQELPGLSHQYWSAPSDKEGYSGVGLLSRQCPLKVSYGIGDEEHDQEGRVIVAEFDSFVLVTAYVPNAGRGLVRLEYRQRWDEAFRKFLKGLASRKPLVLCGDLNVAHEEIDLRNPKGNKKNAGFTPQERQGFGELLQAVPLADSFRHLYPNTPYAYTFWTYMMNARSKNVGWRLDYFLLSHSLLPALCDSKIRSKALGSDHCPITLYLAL
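Incision of a quenched TAMRA/BHQ-2 THF abasic-site duplex (50 nM) by 0.75 nM APE1, after 15 min compound preincubation, measured as fluorescence increase over three 60 s reads. Values normalized to buffer, DMSO and NSC13755 control wells.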
KDM4E inh – blocks human JMJD2E demethylase activity; JMJD2E catalytic domain, FDH-coupled NADH fluorescence (FDH is formaldehyde dehydrogenase); Potency, µM (series often up to 57.1 µM), for inactives: at the highest dose activity change, negative = inhibition, usual class: inhibitors; 230,000 compounds, 1.6% hits; AID 2147; active means well fitted inhibition curve with a large enough effect, not every such curve was filed as active; inconclusive means small, poorly fitted or top-dose-only effect, or another doubt; inactive means no such curve, though single readings can be large or run the other way;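 further: 0% = wells with enzyme and -100% = buffer wells without enzyme; nearly all actives have a fitted effect of over 50% in size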
Target sequence (B2RXH2 1-337 limits assumed): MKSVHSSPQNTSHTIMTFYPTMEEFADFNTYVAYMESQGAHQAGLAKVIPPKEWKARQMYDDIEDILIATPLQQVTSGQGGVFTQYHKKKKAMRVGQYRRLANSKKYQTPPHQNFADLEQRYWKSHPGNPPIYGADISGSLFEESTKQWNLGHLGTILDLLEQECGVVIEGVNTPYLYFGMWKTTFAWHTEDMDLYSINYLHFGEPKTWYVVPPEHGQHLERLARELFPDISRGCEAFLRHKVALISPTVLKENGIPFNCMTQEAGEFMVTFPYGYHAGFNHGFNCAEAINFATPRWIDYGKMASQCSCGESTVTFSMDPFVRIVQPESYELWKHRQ
* = called active by the depositor; i = inactive; ? = inconclusive; . = not tested or not shown; ! = repeats disagree; [ ] = dose if it differs, or a comment. Many of the other results were omitted from the sample, so hits are more common in it than they were. Unless noted, the call rests on the fitted dose curve; in most records, active means well fitted curve in the direction sought with a large enough effect; inconclusive means small, poorly fitted or top-dose-only effect, or another doubt; inactive means no such curve, though single readings can be large; an effect the other way counts as inactive or inconclusive. Unless noted, on the % scale 0 is the no-effect control and ±100 the full control effect; potency means the concentration at half of the fitted maximal effect.

SMILES	PKM2 activator	RECQ1 helicase	BLM inh	APEX1 inh	KDM4E inh
COC(=O)c1ccc(-c2nc3cc(Cl)c(N)cc3s2)cc1	1.7%	-12.6%	-6.6%	13.8%	2.51µM*
COc1cc(-c2nnc(COC(=O)c3ccc(C)o3)o2)cc(OC)c1OC	.	.	.	23.8µM*	.
Cn1cnc2nc(NCCO)nc(NCc3ccccc3)c21	.	i	.	-2.6%	.
CCOC(=O)c1c(NC(=O)CN2CCCc3ccccc32)sc(C(C)=O)c1C	-2.3%	0.4%	6.8%	7.1%	-2.1%
COc1cccc(/C=N/Nc2ncnc(Cl)c2N)c1O	-5.7%	-3.1%	-11.6%	-4.3%	25.1µM*
COc1ccc(-c2nc3cnc(N4CCN(C)CC4)nc3n(Cc3cccc(OC)c3)c2=O)cc1	.	i	-5.1%	-7.6%	.
O=C(O)c1ccc(Cl)c2c1C1C=CCC1C(c1ccccn1)N2 (stereo not drawn)	0.7%	-9.5%	2.5%	25.1µM*	25.1µM*
Cc1ccc(C(C)C)c(OCc2ccc(C(=O)N/N=C/c3cccc(O)c3O)cc2)c1	-4.8%	i	-18.2%	14.3%	4.47µM*
O=C(CSc1nc2ccccc2o1)N/N=C/c1ccc(O)c(O)c1	29.8%	-12.2%	-20.9%	?	11.2µM*
COc1ccc(Cc2nnc(N/N=C/c3ccc(O)cc3)[nH]c2=O)cc1OC	-19.5%	-1.1%	1.5%	-0.9%	14.1µM*
O=C(C[C@@H]1C/C=C\C[C@H](NC(=O)OCC2c3ccccc3-c3ccccc32)C(=O)OC[C@H]2CCCN2C1=O)NCCO	.	.	.	10.6µM*	.
N#C/C(=C\c1ccc(-c2ccc(Cl)c(C(=O)O)c2)o1)c1nc2ccccc2[nH]1	.	.	?	26.7µM*	.
CCOc1nc(-c2ccc(C)cc2)ccc1-c1noc(-c2cccnc2)n1	-7.0%	-4.2%	0.0%	?	4.47µM*
c1ccc(CSc2ncnc3c2cnn3Cc2ccccc2)cc1	5.01µM*	-12.7%	-14.6%	4.2%	7.7%
CN(c1cccc(NC(=O)CN(c2ccc(Cl)c(Cl)c2)S(=O)(=O)c2ccccc2)c1)S(C)(=O)=O	?	-10.4%	-8.5%	-1.2%	-0.7%
Cc1ccccc1NC1=C/C(=N\S(=O)(=O)c2cccs2)c2ccccc2C1=O	1.9%	-4.4%	20µM*	-8.0%	12.6%
CCCCCCCCCCC(C)=O	.	-2.2%	-1.0%	-3.9%	.
CC[C@H](C)[C@H](NC(=O)[C@H](CCC(=O)O)NC(=O)[C@@H](N)CO)C(=O)N[C@@H](CCC(N)=O)C(=O)N[C@@H](CC(C)C)C(=O)N[C@@H](CCSC)C(=O)N[C@@H](Cc1cnc[nH]1)C(=O)N[C@@H](CC(N)=O)C(=O)N[C@@H](CC(C)C)C(=O)NCC(=O)N[C@@H](CCCCN)C(=O)N[C@@H](Cc1cnc[nH]1)C(=O)N[C@@H](CC(C)C)C(=O)N[C@@H](C)C(=O)N[C@@H](CO)C(=O)N[C@H](C(=O)N[C@@H](CCC(=O)O)C(=O)N[C@@H](CCCNC(=N)N)C(=O)N[C@@H](CCSC)C(=O)N[C@@H](CCC(N)=O)C(=O)N[C@@H](Cc1c[nH]c2ccccc12)C(=O)N[C@@H](CC(C)C)C(=O)N[C@@H](CCCNC(=N)N)C(=O)N[C@@H](CCCCN)C(=O)N[C@@H](CCCCN)C(=O)N[C@@H](CC(C)C)C(=O)N[C@@H](CCC(N)=O)C(=O)N[C@@H](CC(=O)O)C(=O)N[C@H](C(=O)N[C@@H](Cc1cnc[nH]1)C(=O)N[C@@H](CC(N)=O)C(=O)N[C@@H](Cc1ccccc1)C(=O)O)C(C)C)C(C)C	.	-7.0%	-6.8%	-4.9%	.
N#Cc1c(N)n(CCNC(=O)c2ccc(Cl)cc2)c2nc3ccccc3nc12	28.2µM*	-5.4%	-6.0%	-1.5%	?
CCCn1c(CNc2ccccc2O)nc2ccccc21	8.8%	-2.6%	-8.0%	-8.8%	14.1µM*
CCOC(=O)Cc1csc(SCC(=O)Nc2nccs2)n1	.	.	.	6.6%	.
Cc1ccc(C)c(-n2c3nc(=O)[nH]c(=O)c-3cc3cc([N+](=O)[O-])ccc32)c1	0.7%	-0.4%	20µM*	3.9%	0.2%
CC(=O)c1ccc(N2CCN(C(=O)c3cn(C)c(=O)c4c3c3ccccc3n4C)CC2)cc1	.	.	3.0%	.	.
O=c1c(C(c2ccccc2)c2c(O)sc3ccccc3c2=O)c(O)sc2ccccc12	4.0%	31.6µM*	?	-9.0%	-15.6%
N#CC(C#N)=C1C=C2C=C(N3CCCCCC3)CCC2CC1 (stereo not drawn)	-0.7%	28.2µM*	12.6µM*	?	-15.7%
SMILES	PKM2 activator	RECQ1 helicase	BLM inh	APEX1 inh	KDM4E inh
CC(C)(C)n1ncc2c(=O)n(Cc3ccc(F)c(F)c3F)cnc21	.	.	.	4.4%	.
O=C(NNc1c(Cl)cccc1Cl)c1c(F)cccc1Cl	8.2%	-1.1%	-1.6%	4.8%	4.4%
Cc1cc(C)cc([N+](=O)[O-])c1	.	15.0%	.	20.8%	.
Cc1ccc(S(=O)(=O)N2CCCN(S(=O)(=O)c3ccc(C)cc3)CC2)cc1	8.91µM*	-5.7%	-6.8%	-5.5%	3.8%
CC(C)C[C@H](NC(=O)CNC(=O)[C@H](C)NC(=O)[C@H](CC(C)C)NC(=O)[C@H](CCCNC(=N)N)NC(=O)[C@H](Cc1cnc[nH]1)NC(=O)[C@@H](NC(=O)[C@@H](NC(=O)[C@@H]1CSSC[C@H](NC(=O)[C@@H](N)CO)C(=O)N[C@@H](CC(N)=O)C(=O)N[C@@H]([C@@H](C)O)C(=O)N[C@@H](C)C(=O)N[C@@H]([C@@H](C)O)C(=O)N1)C(C)C)[C@@H](C)O)C(=O)N[C@@H](CC(C)C)C(=O)N[C@@H](CO)C(=O)N[C@@H](CCCNC(=N)N)C(=O)N[C@@H](CO)C(=O)NCC(=O)NCC(=O)N[C@H](C(=O)N[C@H](C(=O)N[C@@H](CCCCN)C(=O)N[C@@H](CC(=O)O)C(=O)N[C@@H](CC(N)=O)C(=O)N[C@@H](Cc1ccccc1)C(=O)N[C@H](C(=O)N1CCC[C@H]1C(=O)N[C@H](C(=O)N[C@@H](CC(N)=O)C(=O)N[C@H](C(=O)NCC(=O)N[C@@H](CO)C(=O)N[C@@H](CCCCN)C(=O)N[C@@H](C)C(=O)N[C@@H](Cc1ccccc1)C(N)=O)C(C)C)[C@@H](C)O)C(C)C)C(C)C)C(C)C	.	-8.1%	-0.5%	1.6%	.
COc1cc2cccc(OC)c(=O)c2c(OC)c1OC	-4.0%	-7.2%	-12.7%	13.5%	-23.9%
O=S(=O)(c1ccc(NC(=S)N/N=C/c2ccc(O)c(O)c2)cc1)N1CCOCC1	-6.1%	?	-19.2%	12.6µM*	12.6µM*
C=CCc1ccccc1OCC(O)CNC1CCCC1 (stereo not drawn)	.	.	1.5%	92.6%	.
COc1cc(O)c2c(c1)OC(c1ccc(O)cc1)CC2=O (stereo not drawn)	0.6%	-10.2%	-10.5%	-4.4%	10.9%
CC(=O)Nc1ccc(NC2=C/C(=N/S(=O)(=O)c3cccs3)c3ccccc3C2=O)cc1	-33.1%	11.9%	22.4µM*	7.1%	43.3%
Cc1ccc(S(=O)(=O)N2CCN(C(=O)CSc3ccc(Cl)cc3)CC2)cc1	14.1µM*	.	-5.5%	-4.2%	.
C=CCc1cccc(CNc2nc3ccccc3n2C)c1O	31.6µM*	.	-9.7%	1.8%	.
OC1OC[C@H](O)[C@@H](O)[C@@H]1O (stereo partly drawn)	.	1.4%	3.7%	?	.
COc1cccc(/C=N/Nc2nc3ccccc3[nH]2)c1OC	1.2%	-5.4%	-3.1%	3.0%	-26.0%
Nc1nonc1-c1nc2ccccc2n1CC(=O)Nc1ccccc1C(=O)O	.	.	-3.6%	.	.
COc1ccc(C)cc1S(=O)(=O)Nc1ccc(-n2c(C)nc3ccccc3c2=O)cc1	.	.	.	2.0%	.
CC1OC(OC2C(OC3C(O[C@H]4CC[C@]5(C)C6C=C[C@]78OC[C@@]9(CC[C@@H](C)[C@H](C)C97)[C@H](O)C[C@@]8(C)[C@]6(C)CC[C@H]5C4(C)C)OC(C)C(O)C3O)OC(CO)C(O)C2O)C(O)C(O)C1O (stereo partly drawn)	-12.6%	i	-9.6%	-15.5%	-11.3%
O=C1c2c(O)cc(O)cc2O[C@H](c2ccc(O)c(O)c2)[C@H]1O	14.2%	?	-3.8%	?	20µM*
CCCCCOc1ccc(/C=c2\sc3nc(=O)c(-c4ccccc4)nn3c2=O)cc1OC	-5.0%	-16.2%	0.4%	?	-2.1%
O=C1NN(C(=O)Nc2ccc(Br)cc2)C(c2ccccc2)C1c1ccccc1 (stereo not drawn)	.	-1.3%	-4.8%	-2.3%	.
O=C(N/N=C/c1cc(Cl)ccc1O)c1ccncc1	-10.9%	-10.1%	1.8%	15.2%	12.6µM*
